BAZ2B block: inhibitors of human BAZ2B bromodomain; Q9UIF8; 360,000 tested, 4.4% active; AlphaScreen BAZ2B-H3K14Ac peptide displacement; Potency, µM (top dose mostly 114 µM), for the others: top-dose activity change, negative = inhibition, hits mostly inhibitors; further: potency means the concentration at half of the fitted maximal effect; on the % scale 0 is the no-effect control and ±100 the full control effect; nearly all actives have a fitted effect of over 60% in size
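In this displacement format the biotinylated H3(5-23) peptide acetylated at Lys14 serves as ligand at 50 nM, with BAZ2B at 50 nM in PBS pH 7.4 containing 0.01% Tween-20. Donor and acceptor beads are 10 ug/mL final.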
PI5P4K alpha inh: blocks human PI5P4K alpha kinase activity; max response, %; P48426; PI5P4Kalpha enzyme, ADP-Glo luminescence, 60 min; active compounds read low; 330,000 tested, 1.2% active; active means max response of -50% or lower; inconclusive means between -30% and -50%; inactive means -30% or higher; further: value at the top dose of about 77 µM; on the % scale 0 is the no-effect control and ±100 the full control effect
Target sequence (P48426 whole entry, looked up): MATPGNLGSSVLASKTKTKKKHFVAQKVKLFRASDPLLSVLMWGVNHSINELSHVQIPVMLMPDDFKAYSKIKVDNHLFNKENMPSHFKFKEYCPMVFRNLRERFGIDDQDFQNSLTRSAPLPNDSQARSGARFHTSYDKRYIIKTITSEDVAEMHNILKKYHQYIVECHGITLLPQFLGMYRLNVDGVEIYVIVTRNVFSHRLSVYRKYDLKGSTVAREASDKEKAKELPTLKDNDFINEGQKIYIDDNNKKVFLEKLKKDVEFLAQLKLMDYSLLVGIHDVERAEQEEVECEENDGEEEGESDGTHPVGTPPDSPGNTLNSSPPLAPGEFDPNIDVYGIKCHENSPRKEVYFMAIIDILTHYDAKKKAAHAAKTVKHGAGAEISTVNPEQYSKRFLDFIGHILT
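Luminescence from ADP-Glo served as readout of PI5P4Kalpha activity in a qHTS format. Reaction: enzyme, substrate, compound, ATP at 5 microM final, 60 min at RT.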
JMJD2A Tudor: inhibitors of human JMJD2A Tudor domain | O75164 | AlphaScreen JMJD2A-Tudor / H3K4me3 peptide binding | Potency, µM (titrated, usually from 114 µM), without a hit: top-dose activity change, negative = inhibition, most hits filed as inhibitors | 390,000 tested, 4.4% active; further: potency means the concentration at half of the fitted maximal effect; on the % scale 0 is the no-effect control and ±100 the full control effect; nearly all actives have a fitted effect of over 50% in size
HP1b chromo inh: HP1-beta chromodomain-methylated histone interaction inhibition; 390,000 tested, 0.56% active; AID 540317; AlphaScreen HP1-beta / biotin-H3K9me3 peptide binding; Potency, µM (highest dose often 114 µM), for the others: at the top dose activity change, negative = inhibition, actives largely listed as inhibitors; further: potency means the concentration at half of the fitted maximal effect; nearly all actives have a fitted effect of over 70% in size
Target sequence (P83916 whole entry, looked up): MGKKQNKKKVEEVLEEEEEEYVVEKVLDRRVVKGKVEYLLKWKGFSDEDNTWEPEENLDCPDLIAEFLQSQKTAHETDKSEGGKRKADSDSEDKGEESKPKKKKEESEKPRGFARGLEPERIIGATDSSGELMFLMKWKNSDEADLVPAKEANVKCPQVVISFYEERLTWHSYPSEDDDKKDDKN
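AlphaScreen: HP1-beta (50 nM) preformed 30 min with biotin-H3(1-18)K9me3 peptide (50 nM) in PBS pH 7.4, 0.01% Tween-20. Compound added for 30 min at RT, then streptavidin donor/nickel chelate acceptor beads (10 ug/mL) for 30 min.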
KDM4E inh: JMJD2E (human) inhibition; B2RXH2; JMJD2E catalytic domain, FDH-coupled NADH fluorescence (FDH is formaldehyde dehydrogenase); Potency, µM (top dose mostly 57.1 µM), for the others: at the top dose activity change, negative = inhibition, usual class: inhibitors; 230,000 tested, 1.6% active; AID 2147; active means well fitted inhibition curve with a large enough effect, not every such curve was filed as active; inconclusive means small, poorly fitted or top-dose-only effect, or another doubt; inactive means no such curve, though single readings can be large or run the other way;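 further: potency means the concentration at half of the fitted maximal effect; 0% = wells with enzyme and -100% = buffer wells without enzyme; nearly all actives have a fitted effect of over 50% in size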
L3MBTL1 inh-1: blocks human L3MBTL1; Potency, µM (series often up to 57.1 µM), without a hit: top-dose activity, negative = inhibition, usual class: inhibitors; 230,000 tested, 0.66% active; AlphaScreen L3MBTL1–H3K9me1 peptide binding; Q9Y468; further: potency means the concentration at half of the fitted maximal effect; on the % scale 0 is the no-effect control and ±100 the full control effect; nearly all actives have a fitted effect of over 60% in size
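Read-out is AlphaScreen signal from streptavidin donor and nickel chelate acceptor beads (10 ug/mL final each) bridging L3MBTL1 (50 nM) and biotinylated K9-monomethylated H3(1-15) peptide (75 nM), after 30 min compound exposure at room temperature.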
L3MBTL1 inh-2: validation of human L3MBTL1 methyl-lysine binding inhibitors. shares compounds with L3MBTL1 inh-1. L3MBTL1 methyl-lysine binding inhibition, biochemical qHTS. 500 tested, 91% active. Potency, µM, most hits filed as inhibitors; further: potency means the concentration at half of the fitted maximal effect; nearly all actives have a fitted effect of over 70% in size
AlphaScreen ctr2: AlphaScreen signal inhibition, L3MBTL1 hit counter-screen. Potency, µM (highest dose often 57.1 µM), for inactives: at the top dose activity change, negative = inhibition, usual class: inhibitors. 500 tested, under 10 active. AlphaScreen counterscreen, signal inhibition. shares compounds with L3MBTL1 inh-1; further: potency means the concentration at half of the fitted maximal effect; 0% is about no effect
Starred values were filed as active, the others as inactive; [ ] = remark or other dose. Compounds with a hit are over-represented: about 5.7% of the library has one in this group of screens. Unless noted, the call rests on the fitted dose curve; in most records, active means well fitted curve in the direction sought with a large enough effect; inconclusive means small, poorly fitted or top-dose-only effect, or another doubt; inactive means no such curve, though single readings can be large; an effect the other way counts as inactive or inconclusive.

Results for c1ccc2c(c1)OCC(c1nn3c(Cn4nnc5ccccc54)nnc3s1)O2 (centres undefined) ?
BAZ2B block: 50µM*; JMJD2A Tudor: inconclusive; HP1b chromo inh: inconclusive; KDM4E inh: -4%; L3MBTL1 inh-1: 35µM*; L3MBTL1 inh-2: inconclusive; AlphaScreen ctr2: 6%

Results for CCc1ccc(NC(=O)CSc2nc(-c3cccc(OC)c3)nc3c2Cc2c(CO)cnc(C)c2O3)cc1 ?
BAZ2B block: -19%; JMJD2A Tudor: -18%; HP1b chromo inh: -15%

How did COc1ccc(-c2ccc3c(N)c(C(=O)NCc4ccc(Cl)cc4)sc3n2)cc1 do in these assays?
BAZ2B block: 1%; JMJD2A Tudor: -17%; HP1b chromo inh: 53%

How did O=c1c2ccccc2nc2n1CCC2 do in these assays?
BAZ2B block: 14µM*; PI5P4K alpha inh: -3; JMJD2A Tudor: 14µM*; HP1b chromo inh: -57%; KDM4E inh: 8.9µM*; L3MBTL1 inh-1: 28µM*; L3MBTL1 inh-2: 24*; AlphaScreen ctr2: inconclusive

How did O=C(O)c1ccc(-c2nc(-c3ccccc3)cs2)cc1 do in these assays?
BAZ2B block: 1%; PI5P4K alpha inh: -30; JMJD2A Tudor: -17%; HP1b chromo inh: 24%; KDM4E inh: inconclusive; L3MBTL1 inh-1: 3%

How did Cc1cc(/C=C(/C#N)c2nc3ccccc3[nH]2)c(C)n1-c1cc(C(=O)O)cc(C(=O)O)c1 do in these assays?
BAZ2B block: 40µM*; PI5P4K alpha inh: -79*; JMJD2A Tudor: 25µM*; HP1b chromo inh: inconclusive; KDM4E inh: 22µM*; L3MBTL1 inh-1: 3.5µM*; L3MBTL1 inh-2: 1.5*; AlphaScreen ctr2: -15%

Results for Oc1ccccc1N=Cc1c(O)ccc2ccccc12 ?
BAZ2B block: 11µM*; PI5P4K alpha inh: -9; JMJD2A Tudor: inconclusive; HP1b chromo inh: -3%; KDM4E inh: 25µM*; L3MBTL1 inh-1: 28µM*; L3MBTL1 inh-2: 6*; AlphaScreen ctr2: 12%

How did CCOC(=O)c1ccccc1NC(=O)CN(c1ccccc1OC)S(=O)(=O)c1ccc(C)cc1 do in these assays?
BAZ2B block: -2%; JMJD2A Tudor: inconclusive; HP1b chromo inh: 48%

What do the screens show for `COc1ccc(C2=Nn3c(nnc3-c3ccccn3)SC2)cc1OC`?
BAZ2B block: 20µM*; PI5P4K alpha inh: -5; JMJD2A Tudor: 45µM*; HP1b chromo inh: 47%; KDM4E inh: -1%; L3MBTL1 inh-1: 25µM*; L3MBTL1 inh-2: inconclusive; AlphaScreen ctr2: -19%

What do the screens show for `Cc1ccc(S(=O)(=O)N2CCN(C(=O)/C=C/c3ccco3)CC2)cc1`?
BAZ2B block: 50µM*; PI5P4K alpha inh: -3; JMJD2A Tudor: 79µM*; HP1b chromo inh: inconclusive; KDM4E inh: -3%; L3MBTL1 inh-1: 28µM*; L3MBTL1 inh-2: 27*; AlphaScreen ctr2: 0%

How did Cc1cc(C)c2oc(C(=O)Nc3sc4c(c3C(=O)NCc3ccco3)CCCC4)cc(=O)c2c1 do in these assays?
BAZ2B block: -3%; JMJD2A Tudor: -12%; HP1b chromo inh: 23%

Results for O=C(O)c1cccc(-n2cccc2/C=N/O)c1 ?
BAZ2B block: 45µM*; PI5P4K alpha inh: inconclusive; JMJD2A Tudor: 32µM*; HP1b chromo inh: inconclusive; KDM4E inh: 0%; L3MBTL1 inh-1: 10µM*; L3MBTL1 inh-2: 2.4*; AlphaScreen ctr2: 11%

What do the screens show for `CCOC(=O)C1CCCN(Cc2cc(=O)oc3cc(C)c(C)cc23)C1` (centres undefined)?
BAZ2B block: 1%; PI5P4K alpha inh: -2; JMJD2A Tudor: 8%; HP1b chromo inh: 42%; KDM4E inh: -13%; L3MBTL1 inh-1: 0%

What do the screens show for `CC1=NOC(=O)/C1=C\c1ccc(-c2ccc(Br)cc2C(=O)O)o1`?
BAZ2B block: inconclusive; PI5P4K alpha inh: -22; JMJD2A Tudor: -15%; HP1b chromo inh: -5%; KDM4E inh: inconclusive; L3MBTL1 inh-1: 22µM*; L3MBTL1 inh-2: 27*; AlphaScreen ctr2: 2%

How did Cc1ccc(-c2nnc3ccccc3c2C(=O)Nc2ccc(F)cc2)cc1 do in these assays?
BAZ2B block: -4%; JMJD2A Tudor: -4%; HP1b chromo inh: 30%

How did COC(=O)c1ccc(Cl)cc1NC(=O)Nc1nnc(N(C)Cc2ccccc2)s1 do in these assays?
BAZ2B block: 4%; JMJD2A Tudor: 18%; HP1b chromo inh: 74%

Results for O=C(Nc1ccccc1)NC1(C(=O)NCc2cccs2)CCCCC1 ?
BAZ2B block: 1%; JMJD2A Tudor: -23%; HP1b chromo inh: 7%; KDM4E inh: inconclusive; L3MBTL1 inh-1: 0%

How did O=C1OC(c2cccs2)=N/C1=C/c1ccc(-c2cccc(C(=O)O)c2)o1 do in these assays?
BAZ2B block: 25µM*; PI5P4K alpha inh: -70*; JMJD2A Tudor: 50µM*; HP1b chromo inh: inconclusive; KDM4E inh: inconclusive; L3MBTL1 inh-1: 0.56µM*; L3MBTL1 inh-2: 3.4*; AlphaScreen ctr2: -6%

What do the screens show for `CCN(CC)Cc1c(O)c(Cl)cc2c(C)cc(=O)oc12`?
BAZ2B block: 56µM*; PI5P4K alpha inh: inconclusive; JMJD2A Tudor: -33%; HP1b chromo inh: inconclusive; KDM4E inh: inconclusive; L3MBTL1 inh-1: 22µM*; L3MBTL1 inh-2: 15*; AlphaScreen ctr2: 3%

How did Nc1nc(N)c2[nH]cnc2n1 do in these assays?
PI5P4K alpha inh: 1; JMJD2A Tudor: -7%; HP1b chromo inh: 71%

Results for COC(=O)CSc1nc2cc(OC)ccc2n1C ?
BAZ2B block: -26%; PI5P4K alpha inh: 6; JMJD2A Tudor: -9%; HP1b chromo inh: 24%; KDM4E inh: 4%; L3MBTL1 inh-1: 3%

What do the screens show for `Nc1ncnc(Sc2ccccc2)c1[N+](=O)[O-]`?
BAZ2B block: -8%; PI5P4K alpha inh: -8; JMJD2A Tudor: -10%; HP1b chromo inh: 16%; KDM4E inh: -1%; L3MBTL1 inh-1: -10%

What do the screens show for `CCOC(=O)C1=C(CS(=O)(=O)c2ccc(OC)c(Cl)c2)NC(=O)NC1c1cccc(OC)c1` (centres undefined)?
BAZ2B block: inconclusive; JMJD2A Tudor: -17%; HP1b chromo inh: 18%

Bioassay records (PubChem BioAssay)
